# Measurements taken from PubChem BioAssay (NCATS).
# Several values for one entry are separate records, joined by “and”; a condition that tells them apart may be missing. Identical values can stand only once. Records with an inconclusive call do not appear. Where a call stands in place of a potency, no number is given. Values without a mark were called inactive. Activity calls are given as the source filed them. Calls come from the whole dose curve; as a rule, active = well fitted curve in the direction sought with a large enough effect; inconclusive = small, poorly fitted or top-dose-only effect, or another doubt; inactive = no such curve, though single readings can be large; an effect the other way counts as inactive or inconclusive.
# Assay: Primary qHTS for inhibitors of nuclear receptor binding SET domain protein 2 (NSD2) in an isogenic RCH-ACV NSD2 p.E1099K mutant (9B) (AID 1645876)
# Conditions: RCH-ACV NSD2 E1099K (9B) viability, CellTiter-Glo, 72 h; series mostly up to 44.9 µM
# Note: nearly all actives have a fitted effect of over 70% in size.
# Potency is the fitted concentration of half-maximal effect.
SMILES,Potency,"activity change, negative = viability loss"
C/C(=C\CCC(C)CCO)C(=O)OC1(C)CCC2C(C(=O)O)=COC(OC3OC(CO)C(O)C(O)C3O)C21 (stereo not given),inactive,
C[C@@H]1O[C@@H](OC[C@H]2O[C@@H](OC(CCCCc3ccc(O)cc3)CCc3ccc(O)cc3)[C@H](O)[C@@H](O)[C@@H]2O)[C@H](O)[C@H](O)[C@H]1O (stereo not given in full),inactive,
CCC1C(=O)OC23C=C[C@@H]4C(C(=O)O)=CO[C@H](O[C@@H]12)[C@@H]43 (stereo not given in full),25.8 µM (active),
C=C[C@@](C)(O)CC/C=C(\C)C(=O)O[C@@H]1[C@@H]2O[C@]2(C)[C@H]2[C@H](O[C@@H]3O[C@H](CO)[C@@H](O)[C@H](O)[C@H]3O)OC=C[C@@]12O,inactive,
NCc1c[nH]c(=S)n1[C@@H]1CCc2c(F)cc(F)cc2C1,inactive,
COC1CC(O[C@H]2CC[C@@]3(C)C(=CC[C@]4(O)C3[C@H](OC(C)=O)[C@@H](OC(=O)c3ccccc3)[C@]3(C)[C@@H](C(C)=O)CC[C@@]34O)C2)OC(C)C1OC1CC(OC)C(OC2CC(OC)C(OC3OC(C)C(OC4OC(CO)C(O)C(O)C4O)C(OC)C3O)C(C)O2)C(C)O1 (stereo not given in full),,-11.2% [at 9.23 µM]
CC1CCC23COC(=O)C2=CC(O)CC3C1(C)CCC1=CC(O)OC1=O (stereo not given),inactive,
O=C(CC1C(=O)Nc2ccccc21)OC[C@H]1O[C@@H](OCCc2ccc(O)cc2)[C@H](O)[C@@H](O)[C@@H]1O (stereo not given in full),inactive,
CC1(C)CCC2(C(=O)OC3OC(CO)C(O)C(O)C3O)CCC3(C)C(=CCC4C5(C)CCC(O)C(C)(C(=O)O)C5CCC43C)C2C1O (stereo not given),inactive,
C[C@@H]1C[C@H]2O[C@@H]2/C=C\C=C\C(=O)Cc2c(Cl)c(O)cc(O)c2C(=O)O1,488 nM (active) and 640 nM (active),
CC1C(=O)OCC2=CCN3CCC(OC(=O)C(C)(O)C1(C)O)C23 (stereo not given),inactive,

# Assay: Primary qHTS for inhibitors of nuclear receptor binding SET domain protein 2 (NSD2) in an RCH-ACV wild type WT cells (2C) (AID 1645877)
# Conditions: RCH-ACV (leukaemia line) NSD2 WT (2C) viability, CellTiter-Glo, 72 h; series mostly up to 44.9 µM
SMILES,Potency,outcome,"activity change, negative = cell killing"
CC1=C2C3OC(=O)C(C)C3(O)CCC2(C)CCC1O (stereo not given),inactive,,
O=C(OC[C@@]1(O)CO[C@@H](O[C@H]2[C@H](Oc3ccc(O)cc3)O[C@H](CO)[C@@H](O)[C@@H]2O)[C@@H]1O)c1ccc(O)cc1,inactive,,
COC(=O)c1cc(OC)c(O[C@@H]2O[C@@H](C)[C@H](O)[C@@H](O)[C@H]2O)c(OC)c1,inactive,,
CC(=O)c1cc2c(cc1O)OC(C)(C)C=C2,inactive,,
O=C(O)c1ccc(OC2OC(CO)C(O)C(O)C2O)cc1 (stereo not given),inactive,,
FC(F)(F)c1ccc(Nc2nc(-c3c(C(F)(F)F)nc4ccccn34)cs2)cc1,372 nM (active),,
CNC12CC3C[C@@](C)(C1)C[C@](C)(C3)C2,inactive,,
C=C[C@]1(C)C[C@H](O)[C@@H]2[C@H](OC(=O)[C@@H]2C)C1/C(C)=C/O[C@@H]1O[C@H](CO)[C@@H](O)[C@H](O)[C@H]1O (stereo not given in full),inactive,,
C[C@@H]1CC[C@]2(C(=O)O)CC[C@]3(C)C(=CCC4[C@@]5(C)C[C@@H](O)[C@H](O)[C@@](C)(CO)C5CC[C@]43C)C2[C@]1(C)O (stereo not given in full),inactive,,
COc1cc(C(=O)OC[C@@]2(O)CO[C@@H](O[C@H]3[C@H](Oc4ccc(C(=O)O)cc4OC)O[C@H](CO)[C@@H](O)[C@@H]3O)[C@@H]2O)ccc1O,inactive,,
CC(/C=C/C1=CC2=CC(=O)C(C)(O)C(O)C2=CO1)=C\C(C)CCO (stereo not given),inactive,,
CC(Nc1ncnc2nc[nH]c12)c1cc2cccc(Cl)c2c(=O)n1-c1ccccc1 (stereo not given),468 nM (active),,
O=C1OCC(c2ccccc2)=C1Cc1ccccc1,inactive,,
CC(=O)O[C@H]1[C@H](O[C@H]2[C@@H]3C=CO[C@@H](O[C@@H]4O[C@H](CO)[C@@H](O)[C@H](O)[C@H]4O)[C@@H]3[C@@]3(CO)O[C@@H]23)O[C@@H](C)[C@H](OC(=O)/C=C/c2ccccc2)[C@H]1OC(=O)/C=C/c1ccccc1,,inactive [at 9.23 µM],
CC1=C(C)C(=O)OC(C(C)C2CCC3C4C5OC5C5(O)CC(OC6OC(CO)C(OC7OC(C)C(O)C(O)C7O)C(O)C6O)CC(O)C5(C)C4CCC23C)C1 (stereo not given),inactive,,
CC1=CC(=O)CC(C)(C)[C@H]1/C=C/C(CO)O[C@@H]1O[C@H](CO)[C@@H](O)[C@H](O)[C@H]1O (stereo not given in full),inactive,,
COc1cc(O)c2c(c1)C1=C[C@H](O)[C@@H](O)C[C@]1(C)OC2=O,inactive,,
COC(=O)CCC(=O)OC[C@]1(C)CCC[C@@]2(C)C3CC[C@]4(C)C=CC3(CCC12)C4 (stereo not given in full),inactive,,
C=C(CO)C12OC1C1(C)C(=CC2=O)C(O)C(O)CC1C (stereo not given),inactive,,
CC1C=CC2CCCCC2C1CCC1CC(O)CC(=O)O1 (stereo not given),inactive,,

SMILES,Potency,outcome,"activity change, negative = cell killing"
CC(C)(O)C1CCC(C)(C2CCC3(C)C4CCC5C(C)(C(=O)OC6OC(CO)C(O)C(O)C6O)C(O)CC(O)C56CC46CCC23C)O1 (stereo not given),inactive,,
CC(=O)O[C@@](C)(C(=O)/C=C/C(C)(C)O)[C@H]1[C@H](O)C[C@@]2(C)[C@@H]3CC=C4[C@@H](C=C(O)C(=O)C4(C)C)[C@]3(C)C(=O)C[C@]12C,282 nM (active),,
C=C1C[C@]23C[C@H]1[C@@H](O)C[C@H]2[C@@]12C=C[C@H](O)[C@@](C)(C(=O)O1)[C@H]2[C@@H]3C(=O)O,inactive,,
CC1(C)CC[C@]2(C(=O)O[C@@H]3O[C@H](CO)[C@@H](O)[C@H](O)[C@H]3O)CC[C@]3(C)C(=CCC4[C@@]5(C)C[C@@H](O)[C@H](O)[C@](C)(C=O)C5CC[C@]43C)[C@@H]2[C@@H]1O (stereo not given in full),inactive,,
C[C@]12C=C[C@@]3(CCC4[C@](C)(CO)CCC[C@@]4(C)C3CC1)C2 (stereo not given in full),inactive,,
C[C@@H]1O[C@@H](O[C@@H]2[C@@H](O)[C@H](O[C@H]3[C@H](O[C@H]4CC[C@@]5(C)C(CC[C@]6(C)C5CC=C5[C@@H]7CC(C)(C)CC[C@]7(C(=O)O[C@@H]7O[C@H](CO)[C@@H](O)[C@H](O)[C@H]7O[C@@H]7O[C@@H](C)[C@H](O[C@@H]8O[C@@H](C)[C@H](O)[C@@H](O)[C@H]8O)[C@@H](O)[C@H]7O)CC[C@]56C)[C@@]4(C)CO)O[C@H](C(=O)O)[C@@H](O)[C@@H]3O)O[C@H](CO)[C@H]2O)[C@H](O)[C@H](O)[C@H]1O (stereo not given in full),,,-3.64% [at 9.23 µM]
C[C@H](NC(c1cccc2[nH]c(=O)c(=O)[nH]c12)P(=O)(O)O)c1ccc(Br)cc1 (stereo not given in full),inactive,,
CC1(C)CCC2(C(=O)OC3OC(CO)C(O)C(O)C3O)CCC3(C)C(=CCC4C5(C)CCC(OC6OC(C(=O)O)C(OC7OC(CO)C(O)C(O)C7O)C(OC7OC(CO)C(O)C(O)C7O)C6O)C(C)(C)C5CCC43C)C2C1 (stereo not given),,,-7.84% [at 9.23 µM]
C/C(=C\CCC(C)CCO)C(=O)OC1(C)CCC2C(C(=O)O)=COC(OC3OC(CO)C(O)C(O)C3O)C21 (stereo not given),inactive,,
C[C@@H]1O[C@@H](OC[C@H]2O[C@@H](OC(CCCCc3ccc(O)cc3)CCc3ccc(O)cc3)[C@H](O)[C@@H](O)[C@@H]2O)[C@H](O)[C@H](O)[C@H]1O (stereo not given in full),inactive,,
CCC1C(=O)OC23C=C[C@@H]4C(C(=O)O)=CO[C@H](O[C@@H]12)[C@@H]43 (stereo not given in full),18300 nM (active),,
C=C[C@@](C)(O)CC/C=C(\C)C(=O)O[C@@H]1[C@@H]2O[C@]2(C)[C@H]2[C@H](O[C@@H]3O[C@H](CO)[C@@H](O)[C@H](O)[C@H]3O)OC=C[C@@]12O,inactive,,
NCc1c[nH]c(=S)n1[C@@H]1CCc2c(F)cc(F)cc2C1,inactive,,
COC1CC(O[C@H]2CC[C@@]3(C)C(=CC[C@]4(O)C3[C@H](OC(C)=O)[C@@H](OC(=O)c3ccccc3)[C@]3(C)[C@@H](C(C)=O)CC[C@@]34O)C2)OC(C)C1OC1CC(OC)C(OC2CC(OC)C(OC3OC(C)C(OC4OC(CO)C(O)C(O)C4O)C(OC)C3O)C(C)O2)C(C)O1 (stereo not given in full),,,-8.43% [at 9.23 µM]
CC1CCC23COC(=O)C2=CC(O)CC3C1(C)CCC1=CC(O)OC1=O (stereo not given),inactive,,
O=C(CC1C(=O)Nc2ccccc21)OC[C@H]1O[C@@H](OCCc2ccc(O)cc2)[C@H](O)[C@@H](O)[C@@H]1O (stereo not given in full),inactive,,
CC1(C)CCC2(C(=O)OC3OC(CO)C(O)C(O)C3O)CCC3(C)C(=CCC4C5(C)CCC(O)C(C)(C(=O)O)C5CCC43C)C2C1O (stereo not given),inactive,,
C[C@@H]1C[C@H]2O[C@@H]2/C=C\C=C\C(=O)Cc2c(Cl)c(O)cc(O)c2C(=O)O1,275 nM (active) and 640 nM (active),,
CC1C(=O)OCC2=CCN3CCC(OC(=O)C(C)(O)C1(C)O)C23 (stereo not given),inactive,,
